# Sampled rows, rich in hits. Any-hit rate of the full collection: about 1.4%.
# AmpC no deterg = qHTS Inhibitors of AmpC Beta-Lactamase (assay without detergent); AmpC nitrocefin hydrolysis, absorbance 480 nm, 0.0001% Triton; Potency, µM (doses to about 57.1 µM), inactives show at the top dose activity change, negative = inhibition, usual class: inhibitors; 0.52% of 330,000 active; AID 485341, 2010;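 further: potency means the concentration at half of the fitted maximal effect; plate controls were no compound for no effect and no enzyme for full effect; nearly all actives have a fitted effect of over 20% in size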
# Target sequence (P00811 whole entry, looked up): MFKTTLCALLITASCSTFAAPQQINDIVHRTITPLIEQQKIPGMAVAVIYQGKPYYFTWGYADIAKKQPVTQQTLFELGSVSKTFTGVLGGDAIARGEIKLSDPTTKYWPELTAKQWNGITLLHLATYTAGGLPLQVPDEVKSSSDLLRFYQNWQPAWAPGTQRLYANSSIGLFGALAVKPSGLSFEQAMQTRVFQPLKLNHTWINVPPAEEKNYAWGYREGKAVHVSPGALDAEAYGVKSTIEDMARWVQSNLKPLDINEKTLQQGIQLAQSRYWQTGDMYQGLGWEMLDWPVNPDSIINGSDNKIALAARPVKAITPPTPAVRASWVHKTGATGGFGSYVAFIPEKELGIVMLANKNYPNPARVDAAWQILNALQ
#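 AmpC (5.3 nM in the dispensed reagent) in 20 mM phosphate pH 7.0 with 0.01% (detergent screen) or 0.0001% Triton X-100 was preincubated with compounds for 15 min at room temperature. Nitrocefin was then added from an 800 uM solution, and hydrolysis was followed at 480 nm.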
# SARS PLpro yeast-1 = qHTS of Yeast-based Assay for SARS-CoV PLP; S. cerevisiae expressing SARS-CoV PLpro, growth rescue; Potency, µM (top dose mostly 32.9 µM), without a hit: at the top dose activity, positive = growth rescue, actives largely listed as activators; 0.19% of 330,000 active; calls by dose curve; further: potency means the concentration at half of the fitted maximal effect; 0% is about no effect; nearly all actives have a fitted effect of over 55% in size
# NS1 function inh = qHTS Assay for Inhibitors of Influenza NS1 Protein Function; 0.4% of 270,000 active; Potency, µM (titrated, usually from 46.1 µM), without a hit: top-dose activity, positive = more growth; calls by dose curve; further: potency means the concentration at half of the fitted maximal effect; actives are rising curves; nearly all actives have a fitted effect of over 50% in size
#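 A cell-based growth assay was used: compounds that relieve NS1-induced slow growth of budding yeast raise OD600. Assay medium was yeast nitrogen base with ammonium sulphate and -URA supplement, pH 6.0, with 2% galactose.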
# Giardia FBPA inh = qHTS Assay for Inhibitors of Fructose-1,6-bisphosphate Aldolase from Giardia Lamblia. A8B2U2. purified Giardia FBPA. Potency, µM (series often up to 59.6 µM), inactives show at the top dose activity, negative = inhibition, most hits filed as inhibitors. 0.71% of 290,000 active. AID 2451, 2010; further: potency means the concentration at half of the fitted maximal effect; on the % scale 0 is the no-effect control and ±100 the full control effect; nearly all actives have a fitted effect of over 55% in size
# Target sequence (A8B2U2 whole entry, looked up): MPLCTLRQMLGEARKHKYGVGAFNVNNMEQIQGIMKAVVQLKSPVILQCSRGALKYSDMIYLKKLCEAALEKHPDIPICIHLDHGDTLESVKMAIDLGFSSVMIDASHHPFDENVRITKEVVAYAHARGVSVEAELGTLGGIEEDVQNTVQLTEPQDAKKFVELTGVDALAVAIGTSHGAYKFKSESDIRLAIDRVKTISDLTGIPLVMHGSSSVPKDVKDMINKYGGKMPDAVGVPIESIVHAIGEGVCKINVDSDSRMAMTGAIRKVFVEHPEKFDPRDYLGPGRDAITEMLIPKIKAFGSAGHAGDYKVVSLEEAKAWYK
#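 40 nM FBPA preincubated 10 min at RT with compound (up to 57.5 uM final), then substrate plus GAPDH/TPI/NAD/arsenate coupling and diaphorase/resazurin added. Fluorescence read after 20 min at RT, 525/598 nm.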
# AmpC inh detg = qHTS Inhibitors of AmpC Beta-Lactamase (assay with detergent); Potency, µM (top dose mostly 114 µM), for inactives: at the highest dose activity change, negative = inhibition, actives largely listed as inhibitors; 0.041% of 370,000 active; P00811; AmpC hydrolysis of nitrocefin, absorbance 480 nm, 0.01% Triton; AID 485294, 2010;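 further: potency means the concentration at half of the fitted maximal effect; 0% = no-compound wells and -100% = no-enzyme wells; nearly all actives have a fitted effect of over 25% in size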
#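 AmpC (5.3 nM in the dispensed reagent) in 20 mM phosphate pH 7.0 with 0.01% (detergent screen) or 0.0001% Triton X-100 was preincubated with compounds for 15 min at room temperature. Nitrocefin was then added from an 800 uM solution, and hydrolysis was followed at 480 nm.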
# SARS PLpro yeast-2 = qHTS of Yeast-based Assay for SARS-CoV PLP: Hit Validation; shares compounds with SARS PLpro yeast-1; yeast expressing SARS-CoV PLpro, growth phenotype rescue; calls only; 19% of 1,000 active; call rule not given here
# * = called active by the depositor; i = inactive; ? = inconclusive; . = no result shown; + = active, no number. Unless noted, the call rests on the fitted dose curve; in most records, active means well fitted curve in the direction sought with a large enough effect; inconclusive means small, poorly fitted or top-dose-only effect, or another doubt; inactive means no such curve, though single readings can be large; an effect the other way counts as inactive or inconclusive.
SMILES,AmpC no deterg,SARS PLpro yeast-1,NS1 function inh,Giardia FBPA inh,AmpC inh detg,SARS PLpro yeast-2
CC(=NCc1cccnc1)c1c(O)n(-c2ccccc2C)c(=O)[nH]c1=O,-5%,3.5µM*,8%,-1%,2%,i
O=C(CSc1nncn1-c1ccccc1)c1c[nH]c2ccccc12,-21%,0%,6%,-2%,-1%,.
Cc1ccc(S(=O)(=O)N2CCC(C(=O)OC(C)C(=O)NC3CCCCC3C)CC2)cc1C (stereo not given),157%,?,.,.,2%,?
O=C(Nc1nc(-c2ccccc2)cs1)c1ccc2c(=O)n3c(nc2c1)CCCCC3,-6%,?,?,6%,2%,i
CCOC(=O)Nc1c(C)n(C)n(-c2ccccc2)c1=O,-11%,8%,?,0%,-11%,.
Cc1ccc2nc(/N=C(\N)NC(=O)NC3CCCCC3)nc(C)c2c1,-47%,0%,-8%,4%,-1%,.
Cc1ccccc1S(=O)(=O)Cc1ccc(C(=O)NCCCN2CCN(C)CC2)o1,-1%,?,6%,7%,-7%,i
CCCC(=O)NC(c1ccc2c(c1)OCO2)c1cc(Cl)c2cccnc2c1O (stereo not given),-20%,2.8µM*,20%,?,?,i
O=C(Nc1ccccc1)N1CCCC(c2nc(-c3cccs3)no2)C1 (stereo not given),-21%,16µM*,-62%,7%,1%,i
Cc1cccc(NC(=O)NCC(c2cccnc2)N2CCOCC2)c1 (stereo not given),-15%,18µM*,0%,-4%,-13%,i
Cc1ccc(OCC(=O)N/N=C\c2c(C)[nH]n(-c3ccccc3)c2=O)c([N+](=O)[O-])c1,-34%,5.6µM*,0%,?,-3%,+
Cc1cccc(C)c1NC(=O)COc1ccc2c(C)c(Cc3ccccc3)c(=O)oc2c1,-22%,-5%,5%,2%,?,.
Cc1nn(CC(=O)NC2(C)CCS(=O)(=O)C2)c(C)c1S(=O)(=O)N(C)C (stereo not given),-42%,?,.,.,.,i
Cn1c2ccccc2n2c(=O)c(=O)n(CC(=O)c3ccc(Cl)cc3)nc12,-23%,11µM*,23%,6%,-17%,i
Cc1cc(C)c(S(=O)(=O)N2CCCOC2CNC(=O)C(=O)NCCCn2ccnc2)c(C)c1 (stereo not given),-19%,?,0%,2%,?,?
O=C(N/N=C/c1ccccc1O)c1cccc(C(F)(F)F)c1,-16%,?,3%,-21%,-13%,i
O=C(/C=C/c1ccco1)Oc1cc(Br)cc(/C=N/NC(=O)c2ccccc2O)c1,-32%,.,18%,-8%,-11%,i
CN(C)c1ccc(-c2nnc3n(Cc4ccccc4)c(=O)c4ccccc4n23)cc1,.,.,.,.,0%,.
Cc1cccc(C2=NN(c3ccc(Br)cc3)[C@@H](C(=O)N3CCOC3=O)[C@@H]2c2ccccc2)c1,-49%,3.5µM*,.,1%,.,i
COc1ccccc1C(=O)NC(=S)Nc1ccc(NC(=O)c2cccs2)cc1,-11%,?,24%,5%,-7%,i
O=C(Cc1ccccc1)Nc1nnc2n1CCS2,.,.,.,.,4%,.
CC(=O)C(Sc1nn(C)c(=S)s1)C(=O)Nc1ccccc1 (stereo not given),-34%,?,-5%,?,-4%,i
Cc1ccc(NS(=O)(=O)c2ccc(NC(=O)CSc3ccc(Cl)cc3)cc2)c(C)c1,-30%,-4%,5%,-1%,0%,.
CC(C)N1C/C(=C/c2ccsc2)C(=O)/C(=C/c2ccsc2)C1,-17%,22µM*,-10%,-30%,-10%,i
NS(=O)(=O)c1cccc(NC(=O)/C=C/c2cccs2)c1,-25%,3%,2%,-5%,-2%,.
SMILES,AmpC no deterg,SARS PLpro yeast-1,NS1 function inh,Giardia FBPA inh,AmpC inh detg,SARS PLpro yeast-2
CCN(CC)S(=O)(=O)c1ccc(NC(=S)NC(=O)CC(C)C)cc1,-35%,.,?,0%,-4%,i
CC(C)C(=O)NC(c1cccs1)c1cc([N+](=O)[O-])c2cccnc2c1O (stereo not given),-49%,?,-5%,?,?,i
COc1cc(C(=O)Nc2nnc(SCC(=O)NCC3CCCO3)s2)cc(OC)c1OC (stereo not given),79%,4.5µM*,9%,.,1%,i
O=c1[nH]c(C2C3CC4CC(C3)CC2C4)nc2ccccc12 (stereo not given),-11%,2.8µM*,0%,0%,-9%,i
O=C(N/N=C\c1ccc(O)c([N+](=O)[O-])c1)c1ccccc1-n1cccc1,-33%,4%,-21%,16%,?,.
CC(NC(=S)NCc1ccccc1)C12CC3CC(CC(C3)C1)C2 (stereo not given),-20%,1%,-1%,-1%,4%,.
CCc1nnc(NC(=O)C2CCCN(S(=O)(=O)c3ccccc3)C2)s1 (stereo not given),-33%,0%,1%,-5%,-8%,.
COc1ccc(C(=O)Nc2ccc(Cl)c(S(=O)(=O)Nc3ccccc3OC)c2)cc1,-5%,?,28%,-2%,-2%,?
COc1cc(/C=C/C(=O)OCC(=O)Nc2ccc(C)c(S(=O)(=O)N3CCCCC3)c2)ccc1O,-13%,-4%,?,-2%,-7%,.
CC(C)n1cnnc1SCC(=O)NC(=O)c1ccccc1,-14%,?,.,.,?,i
COc1cccc(/C=N/Nc2ncnc(Cl)c2N)c1O,-23%,4.5µM*,-28%,?,?,i
O=C1CC2CS(=O)(=O)CC2N1C1CCCCC1 (stereo not given),-17%,-1%,8%,4%,?,.
CCc1sc(N)nc1-c1ccccc1,-20%,?,-12%,-2%,?,i
Oc1c(C(Nc2cccc(C(F)(F)F)c2)c2ccncc2)ccc2cccnc12 (stereo not given),-38%,?,-7%,-16%,8%,i
Cc1cc(O)c2c(c1O)C(=O)c1c(O)cc(C)c(O)c1C2=O,.,.,.,-9%,.,.
CC1=CCP(=O)(c2ccccc2)C1 (stereo not given),-11%,-22%,?,-9%,?,.
O=C(Oc1c(CN2CCOCC2)cc(Cl)c2cccnc12)c1cccs1,88%,?,.,?,-12%,.
CCCN(CCC)CC(O)Cn1cc(/C=C/C(=O)c2ccc(OC)cc2)c2ccccc21 (stereo not given),.,.,.,.,-6%,.
C=CCOc1cccc(/C=C2\C(=O)N(Cc3ccc(C)cc3)C(C)=C2C(=O)OC)c1,-36%,-4%,11%,-8%,-10%,.
CC1CC1C(=O)N(C)CC(=O)Nc1ccc(Cl)c(C(F)(F)F)c1 (stereo not given),-7%,?,.,.,-9%,i

# Assay outcomes: PubChem, National Center for Advancing Translational Sciences (NCATS)
